# About 79,000 compounds went through this panel and 15% of them were active in at least one assay; those are over-represented in the sample as a whole. A number with no mark means an inactive call. Activity calls are given as the source filed them. No stated cut-off is given here; in the data, active means growth inhibition above about 70%; inactive means the rest.
# Key:
# [1] = NCI Yeast Anticancer Drug Screen. Data for the rad50 strain (AID 155);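 further: 0% = growth of vehicle-only cultures of the same strain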; settings: S. cerevisiae rad50 strain growth inhibition, active compounds read high
# In short: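 Yeast carrying a defined DNA repair defect were exposed to test compounds, and growth was compared with vehicle-treated controls to give percent inhibition.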
# [2] = NCI Yeast Anticancer Drug Screen. Data for the mec2-1 strain (AID 157); settings: S. cerevisiae mec2-1 strain, active compounds read high
# In short: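 Readout is yeast growth inhibition, normalised to vehicle-treated controls, in the mec2-1 strain exposed to compound.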
# [3] = NCI Yeast Anticancer Drug Screen. Data for the sgs1 mgt1 strain (AID 161);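 further: 0% = growth of cultures given vehicle only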; settings: S. cerevisiae sgs1 mgt1 strain, active compounds read high
# In short: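 Percent growth inhibition was derived by comparing compound-exposed mutant yeast with vehicle-exposed cultures. The strain carries alterations in DNA damage repair.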
# [4] = NCI Yeast Anticancer Drug Screen. Data for the cln2 rad14 strain (AID 165);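 further: 0% = growth equal to vehicle treated cultures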; settings: S. cerevisiae cln2 rad14 strain, active compounds read high
# In short: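 Relative to vehicle controls, growth inhibition of compound-treated cln2 rad14 yeast was recorded.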
# [5] = NCI Yeast Anticancer Drug Screen. Data for the bub3 strain (AID 167); settings: S. cerevisiae bub3 mutant strain, active compounds read high
# In short: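 Compounds were applied to a genetically altered yeast strain carrying a cell-cycle control defect. Growth inhibition was scored against vehicle-treated controls.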
# [6] = NCI Yeast Anticancer Drug Screen. Data for the mlh1 rad18 strain (AID 175); settings: S. cerevisiae mlh1 rad18 strain growth inhibition, active compounds read high
# In short: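 Test agents were incubated with a yeast strain of defined genotype (DNA damage repair defect). Inhibition of growth was derived by comparison with vehicle-exposed cultures.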
# [7] = at 5.0 µM (retest, dose inferred, filed as 0.5)
# [8] = at 50.0 µM (retest, dose inferred, filed as 5.0)
Compound,"growth inhibition [1, 7]","growth inhibition [1, 8]",growth inhibition ([1]; at 50.0 µM),"growth inhibition [2, 7]","growth inhibition [2, 8]",growth inhibition ([2]; at 50.0 µM),"growth inhibition [3, 7]","growth inhibition [3, 8]",growth inhibition ([3]; at 50.0 µM),"growth inhibition [4, 7]","growth inhibition [4, 8]",growth inhibition ([4]; at 50.0 µM),"growth inhibition [5, 7]","growth inhibition [5, 8]",growth inhibition ([5]; at 50.0 µM),"growth inhibition [6, 7]","growth inhibition [6, 8]",growth inhibition ([6]; at 50.0 µM)
COc1ccc(/C=C2\C(=O)N(C)C(=O)c3cc(OC)c(OC)cc32)cc1OC,1%,12%,61.4%,0%,16%,47.5%,-3%,-4%,62.9%,0%,19%,46.6%,5%,32%,39.5%,2%,19%,65%
CCN(CC)CCNc1ccc(C)c2sc3ccc(OC)cc3c(=O)c12,32%,94% (active),90.7% (active),22%,97% (active),89.2% (active),23%,98% (active),17.2%,16%,87% (active),30.9%,31%,99% (active),1%,32%,98% (active),93% (active)
C/C(=N\OS(=O)(=O)O)SC1OC(CO)C(O)C(O)C1O (configuration not stated),3%,-17%,3.1%,-2%,-13%,-4.8%,-1%,11%,-7.4%,-16%,18%,-0.95%,-2%,-3%,-8.15%,6%,-3%,-11%
C=Cc1ccccc1C1(O)C=CC(OC)(OC)C=C1,17%,25%,44%,11%,16%,7.1%,12%,14%,34.5%,17%,31%,-2.15%,8%,9%,44.2%,21%,32%,15.2%
O=C(C[n+]1ccc2ccccc2c1)c1ccc2ccc3ccccc3c2c1,5%,92% (active),97.7% (active),0%,73% (active),85.8% (active),-3%,89% (active),96% (active),1%,72% (active),98.2% (active),-11%,92% (active),93% (active),-4%,99% (active),98.7% (active)
CCOC(=O)c1[nH]c2c([N+](=O)[O-])cccc2c1[N+](=O)[O-],-12%,15%,97% (active),-16%,16%,98% (active),-3%,9%,94.8% (active),4%,25%,98.6% (active),0%,7%,98.8% (active),-2%,37%,99% (active)
CCCCCN(CCCCC)CC(=O)OCC1(C)CCCC2(C)C3CCC(C(C)C)=CC3=CCC12 (configuration not stated),1%,22%,-3.45%,2%,54%,-9.75%,-3%,80% (active),74.2% (active),-1%,39%,-59%,1%,73% (active),-8.05%,2%,67%,28.4%
CC(C)(C[NH-])C[NH-].[Cl][Pt+2]([Cl])([Cl])[Cl],78% (active),97% (active),82.3% (active),93% (active),99% (active),86.5% (active),95% (active),99% (active),86.5% (active),79% (active),99% (active),87.4% (active),95% (active),99% (active),82.5% (active),90% (active),97% (active),57.5%
Cc1ccccc1C(=O)C(C)c1ccccc1 (configuration not stated),-19%,-6%,6.35%,-8%,-4%,9.25%,-2%,-7%,12.5%,-35%,-5%,44.4%,-8%,3%,4.5%,-24%,4%,-9.2%
CCC[n+]1ccc(/C=N\NC(N)=S)c2ccccc21,22%,38%,38.2%,19%,36%,-16.4%,21%,38%,6.2%,9%,34%,5.25%,15%,42%,-6.7%,17%,33%,-41.6%
CC1CCCC(C(O)(C(=O)O)C2CCCC(C)C2)C1 (configuration not stated),15%,72% (active),66.3%,29%,81% (active),43%,8%,70% (active),56.5%,68%,98% (active),33.2%,14%,97% (active),25.4%,15%,79% (active),69.7%
N#CCCN(CCC#N)Cc1c(O)c(O)c(CN(CCC#N)CCC#N)c2ccccc12,-2%,12%,61.1%,-1%,41%,48%,-10%,46%,59.2%,0%,-7%,46.2%,-3%,26%,54%,-4%,25%,59%
O=C(O)CC(NC(=O)CP(=O)(O)O)C(=O)O.[NH-]C1CCCCC1[NH-].[Pt+2] (configuration not stated),30%,24%,-2.95%,2%,3%,-27.1%,26%,11%,-27.9%,22%,16%,20.8%,18%,23%,-12.2%,18%,2%,-23.1%
CC[C@H](CC[C@@H](C)C1CC[C@H]2[C@@H]3CCC4=CC(=O)CC[C@]4(C)[C@H]3CC[C@]12C)C(C)C (some centres not stated),-4%,18%,50.9%,-8%,65%,35.7%,-8%,68%,76% (active),-6%,28%,63.3%,-10%,29%,30.6%,20%,83% (active),36%
[N-]=[N+]=Nc1c([N+](=O)[O-])c(Cl)nc2ccccc12,27%,95% (active),86% (active),22%,99% (active),90.7% (active),34%,99% (active),92% (active),11%,87% (active),90.5% (active),50%,99% (active),90.6% (active),36%,98% (active),88.2% (active)
CCCCCCCC(CC(=O)O)OC(=O)CC(CCCCCCC)OC1OC(C)C(O)C(O)C1OC1OC(C)C(O)C(O)C1O (configuration not stated),-62%,68%,87.2% (active),-26%,-5%,91.8% (active),-43%,55%,92.3% (active),-42%,37%,82.3% (active),-47%,96% (active),89.5% (active),-68%,96% (active),84.2% (active)
COC(=O)c1ccccc1NC(=O)C(=O)Cc1nc2c3c(ccc2[nH]c1=O)C(=O)c1ccccc1C3=O,35%,98% (active),85.4% (active),12%,99% (active),25.8%,6%,99% (active),16.2%,5%,98% (active),-26.9%,6%,99% (active),16.3%,16%,66%,66.6%
O=C(c1ccccc1)C(Br)CCCC(Br)C(=O)c1ccccc1 (configuration not stated),30%,64%,97% (active),16%,51%,96.3% (active),19%,81% (active),96% (active),15%,32%,67.2%,23%,73% (active),97.3% (active),24%,60%,95.5% (active)
CCCNC(=O)c1ccccc1,-1%,-5%,4%,2%,-2%,13.2%,1%,-5%,2.85%,-6%,-2%,70.8% (active),-5%,-9%,22.7%,-2%,-5%,7.6%

# From PubChem BioAssay (NCI)
